Compound activity (PubChem)
GPR151 activ – human GPR151 activation; Q8TDV0; PathHunter beta-arrestin GPR151 cells, luminescence; activation, % at 11.2 µM; 650,000 tested, 1% active; AID 1508602; in the data active = activation above about 4.9%;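 also: 0% = median of compound wells and 100% = cells with positive control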
Target sequence (Q8TDV0 whole entry, looked up): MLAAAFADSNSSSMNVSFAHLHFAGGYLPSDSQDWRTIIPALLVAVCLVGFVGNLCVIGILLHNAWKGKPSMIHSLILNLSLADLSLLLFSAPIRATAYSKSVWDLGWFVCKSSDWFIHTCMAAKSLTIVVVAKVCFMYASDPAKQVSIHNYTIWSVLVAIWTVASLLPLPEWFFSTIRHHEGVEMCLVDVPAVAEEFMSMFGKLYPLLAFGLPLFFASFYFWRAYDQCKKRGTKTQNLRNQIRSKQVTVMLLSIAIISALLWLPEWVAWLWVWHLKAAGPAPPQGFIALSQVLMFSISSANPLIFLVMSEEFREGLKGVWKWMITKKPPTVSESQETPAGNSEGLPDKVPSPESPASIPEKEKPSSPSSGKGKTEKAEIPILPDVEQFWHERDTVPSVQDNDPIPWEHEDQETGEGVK
TEAD-YAP inh – TEAD-YAP interaction inhibition; HEK-TIYL cells, TEAD-Gal4/YAP UAS-luciferase luminescence; inhibition, % at 9.12 µM; 640,000 tested, 1.4% active; in the data active = inhibition above about 32%;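 also: 0% = median of test compound wells and 100% = reference inhibitor wells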
FBW7 activator – activators of human E3 ligase FBW7 | AlphaScreen FBW7–phospho-cyclin E peptide binding, activator screen | normalized activity (activation), % at 26.1 µM | 650,000 tested, 0.13% active | AID 1259310; in the data active = normalized activity above about 1.9%;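 also: purified mutant Fbw7 with reduced substrate affinity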
MITF inh – blocks human microphthalmia-associated transcription factor | O75030 | AlphaScreen MITF homodimerization, bead proximity signal | 650,000 tested, 0.91% active | inhibition, % at 2.6 µM | AID 1259374; in the data active = inhibition above about 50%;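 also: 0% = vehicle wells with protein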
* hit, by the source's call. Only some compounds are listed: those with a hit (about 3.4% of all), similar ones and a draw of the others.

Screening COc1cccc(/C=c2\sc3nc4ccccc4n3c2=O)c1 returned GPR151 activ 1, TEAD-YAP inh 45*, FBW7 activator -1 and MITF inh 7.
Screening Cc1ccccc1Nc1nc(Cl)nc(N2CCOCC2)n1 returned GPR151 activ 3, TEAD-YAP inh 9, FBW7 activator 0 and MITF inh 5.
O=C(NC(c1ccccc1)c1ccccc1)C1CCN(S(=O)(=O)c2cccnc2)CC1 was read as GPR151 activ 1, TEAD-YAP inh 5, FBW7 activator 0 and MITF inh -3.
Screening Cc1ccc(OCC(O)CN2CCN(C)CC2)cc1C (stereo not drawn) returned GPR151 activ 3, TEAD-YAP inh -1, FBW7 activator 0 and MITF inh 15.
`Cc1cc(=O)[nH]c(-n2[nH]c(C)c(Cc3ccccc3)c2=O)n1` gave GPR151 activ -1, TEAD-YAP inh 2, FBW7 activator 0 and MITF inh 15.
`Cc1ccc2c(Cl)c(C(=O)Nc3ncccn3)sc2c1` gave GPR151 activ -4, TEAD-YAP inh 51*, FBW7 activator 1 and MITF inh 3.
For CC[C@]1(O)CC2CN(CCc3c([nH]c4ccccc34)[C@@](C(=O)OC)(c3cc4c(cc3OC)N(C)[C@H]3[C@@](O)(C(=O)OC)[C@H](OC(C)=O)[C@]5(CC)C=CCN6CC[C@]43[C@@H]65)C2)C1 (stereo partly drawn) the results were GPR151 activ 2, TEAD-YAP inh 59*, FBW7 activator 0 and MITF inh -7.
For O=C1NC(=O)N(c2ccccc2)C(=O)/C1=C\c1ccc(-c2ccc([N+](=O)[O-])cc2)o1 the results were GPR151 activ -1, TEAD-YAP inh -4, FBW7 activator 0 and MITF inh 2.
For CC1=C(C#N)C(c2ccccc2Cl)C2=C(CC(c3ccccc3)CC2=O)N1 (stereo not drawn) the results were GPR151 activ -1, TEAD-YAP inh 33*, FBW7 activator 0 and MITF inh 1.
`O=C(NCCc1ccccc1)c1ccc2c(c1)NC(=O)c1ccccc1S2` gave GPR151 activ 0, TEAD-YAP inh 53*, FBW7 activator 0 and MITF inh -1.
For COC(=O)c1c(OCc2ccccc2)cc(=O)n2c1CCN(Cc1ccc(F)cc1)CC2 the results were GPR151 activ 1, TEAD-YAP inh -23, FBW7 activator 0 and MITF inh 10.
CCOCc1cc(CN2CCOCC2)c(O)c2ncccc12 was read as GPR151 activ -1, TEAD-YAP inh -3, FBW7 activator -1 and MITF inh 86*.
For Fc1cc(-c2cn[nH]c2)cc(-c2ccnc(Nc3ccc(-n4cnc(C(F)(F)F)n4)cc3)n2)c1 the results were GPR151 activ 0, TEAD-YAP inh -5, FBW7 activator 0 and MITF inh 18.
Screening O=C(N/C(=C/c1ccccc1)C(=O)N1CCCCCCC1)c1ccccc1 returned GPR151 activ 0, TEAD-YAP inh 4, FBW7 activator 0 and MITF inh 6.
`CC(C)c1ccc(N(CC(=O)N2CCN(c3ccc(F)cc3)CC2)S(C)(=O)=O)cc1` gave GPR151 activ 3, TEAD-YAP inh 1, FBW7 activator 0 and MITF inh 1.
`O=C(c1cc2ccccc2o1)c1coc2ccc(O)cc12` gave GPR151 activ -8, TEAD-YAP inh 65*, FBW7 activator 0 and MITF inh -7.
For COc1ccc(OC)c(N2C(=O)NC(=O)/C(=C/c3cccs3)C2=O)c1 the results were GPR151 activ 1, TEAD-YAP inh -3, FBW7 activator 0 and MITF inh -2.
`Nn1c(SCC(=O)Nc2ccc(OCc3ccccc3)cc2)nnc1-c1ccccc1` gave GPR151 activ 1, TEAD-YAP inh -9, FBW7 activator 0 and MITF inh -2.
`COC(=O)c1nn(-c2ccc(C)c(C)c2)cc1O` gave GPR151 activ -6, TEAD-YAP inh 54*, FBW7 activator 0 and MITF inh -1.
Screening Cc1cccc(NC(=S)N(Cc2ccccn2)Cc2ccccc2Cl)c1 returned GPR151 activ 0, TEAD-YAP inh -8, FBW7 activator 0 and MITF inh 11.
Screening O=C(Nc1nc2ccccc2[nH]1)c1ccc(Cl)cc1Cl returned GPR151 activ -11, TEAD-YAP inh 84*, FBW7 activator 0 and MITF inh -10.
For CCC(CC)C(=O)Nc1ccc(N(C)C)cc1 the results were GPR151 activ 2, TEAD-YAP inh 4, FBW7 activator 0 and MITF inh 9.
`CNC(=O)c1ccccc1Nc1cc(NC(=O)Cc2ccsc2)ncc1C(F)(F)F` gave GPR151 activ 0, TEAD-YAP inh 77*, FBW7 activator 0 and MITF inh -9.
Cc1ccc(C)c2[nH]c(=O)c(CN(CCO)C(=O)NCc3ccccc3)cc12 was read as GPR151 activ 0, TEAD-YAP inh -3, FBW7 activator 1 and MITF inh 16.
For CC(=O)c1cccc(-c2nc(NCCCN3CCCC3=O)c3ncn(C(C)C)c3n2)c1 the results were GPR151 activ -1, TEAD-YAP inh 44*, FBW7 activator 0 and MITF inh -4.
COc1cc(/C=N/NC(=O)Cn2c(-c3nonc3N)nc3ccccc32)ccc1O was read as GPR151 activ 0, TEAD-YAP inh 45*, FBW7 activator 0 and MITF inh 6.
Screening CCCNc1ccnc2c(-c3ccc(N)cc3)cnn12 returned GPR151 activ -1, TEAD-YAP inh 76*, FBW7 activator 1 and MITF inh 4.
`COc1cc2nc(NC(=O)C3=COCCO3)sc2cc1OC` gave GPR151 activ -6, TEAD-YAP inh -26, FBW7 activator 1 and MITF inh 8.
For Cn1c(Nc2nc(NCc3ccccc3)c3ncn(C4CCCCC4)c3n2)nc2ccccc21 the results were GPR151 activ 3, TEAD-YAP inh 4, FBW7 activator 0 and MITF inh -1.
For Oc1ccc(CCNc2nc(Nc3ccc4ncccc4c3)nc3nc[nH]c23)cc1 the results were GPR151 activ 0, TEAD-YAP inh 45*, FBW7 activator 0 and MITF inh 11.
O=C(Nc1cccc(-c2ccc(N3CCCCCC3)nn2)c1)c1cccs1 was read as GPR151 activ -1, TEAD-YAP inh -42, FBW7 activator 0 and MITF inh -6.
For COc1ccc(Nc2cc(C)nc(-n3nc(C)cc3C)n2)c(OC)c1 the results were GPR151 activ -1, TEAD-YAP inh 66*, FBW7 activator -1 and MITF inh -7.
Screening COc1ccc(C2Nc3ccc(C(=O)c4ccccc4)cc3NC3=C2C(=O)CCC3)cc1OC (stereo not drawn) returned GPR151 activ -1, TEAD-YAP inh 59*, FBW7 activator 0 and MITF inh -9.
CCOc1ccccc1NC(=O)C(=O)N/N=C/c1cccc(OC)c1O was read as GPR151 activ 2, TEAD-YAP inh 79*, FBW7 activator -2 and MITF inh 23.
For O=C(NCCN1CCOCC1)c1cccc(-n2ncc3cc(Nc4ccccc4Cl)ccc32)c1 the results were GPR151 activ -1, TEAD-YAP inh 11, FBW7 activator 0 and MITF inh 5.
